Laboratory results from PubChem BioAssay (Tox21).
Inconclusive results are not listed. Activity calls are given as the source filed them. Unless noted, the call rests on the fitted dose curve; in most records, active means well fitted curve in the direction sought with a large enough effect in the repeat runs; inconclusive means weak or mixed curves; inactive means no such curve, though single readings can be large; an effect the other way counts as inactive or inconclusive.

Legend:
[1] = molecular target: Luciferin 4-monooxygenase (Photinus pyralis) (UniProt P08659); assay: qHTS assay to identify small molecule inhibitors of firefly luciferase (AID 1224835); further: nearly all actives have a fitted effect of over 25% in size
Chain of Luciferin 4-monooxygenase (Photinus pyralis) (P08659 whole entry, looked up): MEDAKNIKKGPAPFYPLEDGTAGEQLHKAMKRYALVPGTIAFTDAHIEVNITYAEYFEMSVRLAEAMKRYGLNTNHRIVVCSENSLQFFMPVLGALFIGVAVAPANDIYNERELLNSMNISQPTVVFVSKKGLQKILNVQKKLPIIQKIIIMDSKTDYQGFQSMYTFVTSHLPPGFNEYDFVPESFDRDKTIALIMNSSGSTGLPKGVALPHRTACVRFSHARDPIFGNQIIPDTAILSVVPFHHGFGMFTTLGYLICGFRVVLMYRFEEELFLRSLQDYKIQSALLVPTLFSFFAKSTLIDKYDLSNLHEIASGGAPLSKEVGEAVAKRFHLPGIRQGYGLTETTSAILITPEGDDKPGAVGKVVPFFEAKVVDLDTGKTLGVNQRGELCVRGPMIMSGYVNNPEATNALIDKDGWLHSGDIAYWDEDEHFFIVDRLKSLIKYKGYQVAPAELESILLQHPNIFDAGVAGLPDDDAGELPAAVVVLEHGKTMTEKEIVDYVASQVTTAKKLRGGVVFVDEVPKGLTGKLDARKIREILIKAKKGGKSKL
How it was run: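 Inhibition of purified Photinus luciferase is measured by luminescence. Substrate levels (D-luciferin, ATP) sit at their KM values. Each compound is tested in a concentration series.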

[2] = qHTS assay to identify small molecule agonists of the constitutive androstane receptor (CAR) signaling pathway - cell viability counter screen (AID 1224836); further: nearly all actives have a fitted effect of over 45% in size
How it was run: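 Using CellTiter-Fluor, viability of HepG2 cells harbouring hCAR and CYP2B6-2.2kb was measured following 23 h incubation with a 15-concentration compound series plus PK11195 (0.75 uM final).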

[3] = qHTS assay to identify small molecule antagonists of the constitutive androstane receptor (CAR) signaling pathway - cell viability counter screen (AID 1224837); further: nearly all actives have a fitted effect of over 45% in size
How it was run: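 Read-out: CellTiter-Fluor fluorescence after 23 hr at 37 C/5% CO2. Cells: HepG2 double-stable for hCAR and CYP2B6-2.2kb. Compounds tested at 15 concentrations in the presence of CITCO, final concentration 50 nM.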

[4] = molecular target: Nuclear receptor subfamily 1 group I member 3 (Homo sapiens) (UniProt Q14994); assay: qHTS assay to identify small molecule antagonists of the constitutive androstane receptor (CAR) signaling pathway (AID 1224838);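 further: HepG2 cells stably expressing hCAR with CYP2B6 luciferase reporter stimulated by CITCO; nearly all actives have a fitted effect of over 40% in size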
Chain of Nuclear receptor subfamily 1 group I member 3 (Homo sapiens) (Q14994 whole entry, looked up): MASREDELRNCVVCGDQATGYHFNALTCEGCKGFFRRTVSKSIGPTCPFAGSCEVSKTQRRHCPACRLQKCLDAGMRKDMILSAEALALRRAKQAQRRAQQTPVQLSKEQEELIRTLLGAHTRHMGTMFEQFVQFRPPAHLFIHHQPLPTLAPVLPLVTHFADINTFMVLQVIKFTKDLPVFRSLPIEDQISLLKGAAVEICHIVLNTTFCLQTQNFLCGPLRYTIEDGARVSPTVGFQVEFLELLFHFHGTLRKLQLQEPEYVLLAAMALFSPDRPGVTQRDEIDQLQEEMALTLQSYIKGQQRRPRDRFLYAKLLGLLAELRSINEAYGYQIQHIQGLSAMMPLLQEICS
How it was run: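 Read-out: ONE-Glo luciferase luminescence after 30 min at room temperature. HepG2-CYP2B6-hCAR double-stable cells, compounds in 15-point titration plus 50 nM CITCO final, 24 h at 37 C/5% CO2.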

[5] = molecular target: Nuclear receptor subfamily 1 group I member 3 (Homo sapiens) (UniProt Q14994); assay: qHTS assay to identify small molecule agonists of the constitutive androstane receptor (CAR) signaling pathway (AID 1224839);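 further: HepG2 cells stably carrying human CAR and a CYP2B6 luciferase reporter; nearly all actives have a fitted effect of over 15% in size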
How it was run: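 Double-stable HepG2 cells (hCAR, CYP2B6-2.2kb) seeded 4 h before compound addition. Exposure 24 h with 0.75 uM PK11195 final. Luciferase detected by ONE-Glo.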

[6] = qHTS assay to identify small molecule antagonists of the estrogen related receptor signaling pathway with the pleiotropic PPARgamma coactivator (PGC) from Tox21 10K library - cell viability counter screen (AID 1224840; active means well fitted cell-killing curve with a large enough effect in the repeat runs, not every such curve was filed as active; further: nearly all actives have a fitted effect of over 40% in size)
How it was run: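 Fluorescence read-out of CellTiter-Fluor viability reagent, added after cells had been exposed to compound in DMSO for 17.5 h at 37 C; 30 min development at 37 C/5% CO2. Cells: PGC/ERR line, 2,000/well.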

[7] = molecular target: Thyrotropin receptor (Homo sapiens) (UniProt P16473); assay: qHTS assay to identify small molecule agonists of the thyroid stimulating hormone receptor (TSHR) signaling pathway (AID 1224843; calls by dose curve; further: nearly all actives have a fitted effect of over 45% in size)
Chain of Thyrotropin receptor (Homo sapiens) (P16473 whole entry, looked up): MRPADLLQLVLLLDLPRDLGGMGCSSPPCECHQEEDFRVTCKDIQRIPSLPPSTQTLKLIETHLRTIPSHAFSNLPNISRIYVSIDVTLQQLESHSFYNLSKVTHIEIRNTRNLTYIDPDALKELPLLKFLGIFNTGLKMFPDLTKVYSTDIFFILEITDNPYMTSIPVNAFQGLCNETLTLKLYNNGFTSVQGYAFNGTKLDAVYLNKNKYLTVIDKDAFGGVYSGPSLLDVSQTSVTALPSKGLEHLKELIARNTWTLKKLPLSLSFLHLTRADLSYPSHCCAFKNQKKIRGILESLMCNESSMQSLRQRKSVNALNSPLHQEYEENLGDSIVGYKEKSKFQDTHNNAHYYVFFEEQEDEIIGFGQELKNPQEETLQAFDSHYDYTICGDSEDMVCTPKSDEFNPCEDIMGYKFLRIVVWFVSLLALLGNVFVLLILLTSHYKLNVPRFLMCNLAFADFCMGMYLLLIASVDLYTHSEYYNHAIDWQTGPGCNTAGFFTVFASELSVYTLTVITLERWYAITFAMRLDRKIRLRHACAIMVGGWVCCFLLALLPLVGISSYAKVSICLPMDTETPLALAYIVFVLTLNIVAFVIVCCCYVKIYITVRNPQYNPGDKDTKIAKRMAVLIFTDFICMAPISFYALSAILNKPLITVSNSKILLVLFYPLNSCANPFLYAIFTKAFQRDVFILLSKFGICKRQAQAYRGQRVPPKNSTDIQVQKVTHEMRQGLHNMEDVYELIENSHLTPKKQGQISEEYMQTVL
How it was run: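 A cell-based cAMP HTRF format was run in TSHR-transfected HEK293 cells, 800 per well. Treatment: 30 min, room temperature. Detection: 1 h with labelled cAMP and anti-cAMP cryptate. Concentration-response over 15 points, three replicates.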

[8] = qHTS assay to identify small molecule agonists of the hypoxia (HIF-1) signaling pathway - cell viability counter screen (AID 1224844; calls by dose curve; further: nearly all actives have a fitted effect of over 50% in size)
How it was run: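 CellTiter-Glo luminescence read-out, 30 min RT, taken in the same wells as the beta-lactamase HRE reporter assay; HRE-bla ME-180 cells, 0.5% dialyzed FBS, 17 hr compound treatment at 37C, 5% CO2.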

[9] = qHTS assay to identify small molecule agonists of H2AX (AID 1224845; active means well fitted activation curve with a large enough effect in the signal ratio in the repeat runs, not every such curve was filed as active; the % refers to the signal ratio)
How it was run: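 Phospho-H2AX Ser139 measured by HTRF (ex 320 nm; em 665 and 620 nm) after 24 hr antibody incubation. Compounds, 15 concentrations, 0.76% DMSO, were applied to CHO-K1 cells for 3hr at 37C before lysis.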

[10] = qHTS assay to identify small molecule agonists of the hypoxia (HIF-1) signaling pathway (AID 1224846; active means well fitted activation curve with a large enough effect in the signal ratio in the repeat runs, not every such curve was filed as active; the % refers to the signal ratio)
How it was run: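 Beta-lactamase FRET read-out (CCF4-AM substrate) from ME-180 cells carrying an HRE-driven bla reporter, after 17 hrs compound exposure at 37C/5% CO2. Cells were seeded at 2,000 per well in 0.5% dialyzed FBS medium and preincubated 5 hrs.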

[11] = qHTS assay to identify small molecule agonists of H2AX - cell viability counter screen (AID 1224847; calls by dose curve; further: top concentration of the series differs between compounds; nearly all actives have a fitted effect of over 30% in size)
How it was run: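 Quantitative HTS viability measurement: CHO-K1 wild-type cells in serum (10% FBS) medium, short 3 hr drug exposure at 37C with 0.76% DMSO, CellTiter-Glo luminescent detection.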

[12] = qHTS RealTime-Glo MT Cell Viability Assay in HepG2 cells - 24 hour (AID 1224867); further: nearly all actives have a fitted effect of over 50% in size
How it was run: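 Real-time, nonlytic viability: 600 HepG2 cells/well mixed with NanoLuc enzyme plus prosubstrate; 5 h settle, compound (DMSO) added by pintool; luminescence monitored over 40 h at 37 C.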

[13] = qHTS RealTime-Glo MT Cell Viability Assay in HepG2 cells - 40 hour (AID 1224870); further: nearly all actives have a fitted effect of over 50% in size
How it was run: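 Real-time viability: cells seeded at 600 per well together with NanoLuc and cell-permeant prosubstrate, compounds added after 5 h incubation. Luminescence tracked at 0, 8, 16, 24, 32 and 40 h of exposure.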

[14] = A CellTox Green Cytotoxicity Assay to monitor cytotoxicity in HEK293 cells - 40 hour (AID 1224871); further: nearly all actives have a fitted effect of over 45% in size
How it was run: (§1)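 Read-out: fluorescence of a cell-impermeant cyanine dye staining DNA of dead cells, proportional to cytotoxicity. HEK293, 600 cells/well with reagent, compound (23 nL DMSO) added after 5 h; reads at 0, 8, 16, 24, 32, 40 h.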

[15] = qHTS assay to identify small molecule antagonists of the estrogen related receptor signaling pathway with the pleiotropic PPARgamma coactivator (PGC) from Tox21 10K library (AID 1224841; call rule not given here; further: actives are mostly falling curves and most rising ones were filed inactive; nearly all actives have a fitted effect of over 50% in size)
How it was run: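 Luminescence read-out (One-Glo luciferase reagent, 30 min at room temperature) from PGC/ERR cells exposed to DMSO-dissolved test compounds for 18 h at 37 C; cells, 2,000 per well, had been preincubated 6 h before compound transfer.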

[16] = qHTS assay to identify small molecule agonists of the estrogen related receptor signaling pathway with the pleiotropic PPARgamma coactivator (PGC) from Tox21 10K library (AID 1224842); further: nearly all actives have a fitted effect of over 15% in size
How it was run: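 Luminescence from One-Glo (30 min, room temperature) measured after PGC/ERR cells had 18 h at 37 C with pinned compound (23 nL in DMSO). Cells had been seeded at 2,000 per well and pre-incubated 6 h.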

[17] = qHTS assay to identify small molecule antagonists of the estrogen related receptor (ERR) signaling pathway from Tox21 library (AID 1224848); further: nearly all actives have a fitted effect of over 50% in size
How it was run: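 ERR cell line, 2,000 cells/well. 6 h settle, then compound (DMSO) added; 18 h at 37 C; ONE-Glo luminescence after 30 min RT.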

[18] = qHTS assay to identify small molecule agonists of the estrogen related receptor (ERR) signaling pathway from Tox21 library (AID 1224849; calls by dose curve; further: nearly all actives have a fitted effect of over 15% in size); details: ERR reporter cell line, ONE-Glo luciferase, 18 h; at 92.4 µM (top of the series) unless noted
How it was run: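 Luminescence readout (ONE-Glo, 30 min RT) after 18 h compound exposure at 37 C of NTP-supplied ERR reporter cells; cells were plated 6 h before compound addition by pin tool.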

[19] = A CellTox Green Cytotoxicity Assay to monitor cytotoxicity in HEK293 cells - 0 hour (AID 1224869); further: nearly all actives have a fitted effect of over 50% in size
How it was run: as §1

[20] = qHTS RealTime-Glo MT Cell Viability Assay in HEK293 cells - 32 hour (AID 1224868)
How it was run: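 Cells + reagent dispensed (600 cells/well, HEK293) → 5 h at 37 C/5% CO2 → 23 nL compound in DMSO pinned → 40 h at 37 C → luminescence read at 0, 8, 16, 24, 32, 40 h.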
On the % scale 0 is the no-effect control and ±100 the full control effect.

Cc1ccsc1C(=CCCN1CCC[C@@H](C(=O)O)C1)c1sccc1C
inactive: Potency [1] | Potency [2] | Potency [3] | Potency [4] | Potency [5] | Potency [6] | Potency [7] | Potency [8] | Potency [9] | outcome [10] | Potency [11] | Potency [12] | Potency [13] | Potency [14]

CCCCCCCOC(=O)CCC
inactive: Potency [1] | Potency [2] | Potency [3] | Potency [4] | Potency [5] | Potency [6] | Potency [15] | Potency [16] | Potency [7] | outcome [10] | Potency [11] | Potency [17] | activity change, positive = activation [18] -0.487% | Potency [12] | Potency [19] | Potency [14]

CCCc1c2oc(C(=O)O)cc(=O)c2cc2c(=O)cc(C(=O)O)n(CC)c12
inactive: Potency [1] | Potency [2] | Potency [3] | Potency [4] | Potency [5] | Potency [6] | Potency [15] | Potency [16] | Potency [7] | Potency [8] | outcome [10] | Potency [11] | Potency [17] | activity change, positive = activation [18] 1.31% [at 42.5 µM] | Potency [12] | Potency [20] | Potency [19] | Potency [13]

C=Cc1ccccc1
inactive: Potency [1] | Potency [2] | Potency [3] | Potency [4] | Potency [5] | Potency [6] | Potency [8] | Potency [9] | outcome [10] | Potency [12] | Potency [20] | Potency [19] | Potency [14]

CC1(O)CSC(C)(O)CS1 (centres undefined)
inactive: Potency [1] | Potency [2] | Potency [3] | Potency [4] | Potency [5] | Potency [6] | Potency [8] | outcome [10] | Potency [11] | Potency [12] | Potency [20] | Potency [19] | Potency [13] | Potency [14]

CCOC(=O)C1CC(=O)C(=C(O)C2CC2)C(=O)C1 (centres undefined)
inactive: Potency [1] | Potency [2] | Potency [3] | Potency [4] | Potency [5] | Potency [6] | Potency [15] | Potency [16] | Potency [8] | Potency [9] | outcome [10] | Potency [11] | Potency [17] | activity change, positive = activation [18] 6.54% | Potency [12] | Potency [19] | Potency [13] | Potency [14]

CC(=O)OC(C)OC(C)=O
inactive: Potency [1] | Potency [2] | Potency [3] | Potency [4] | Potency [5] | Potency [6] | Potency [7] | Potency [9] | outcome [10] | Potency [11] | Potency [12] | Potency [20] | Potency [19] | Potency [13] | Potency [14]

O=C(O)[C@@H]1CSCN1
inactive: Potency [1] | Potency [2] | Potency [3] | Potency [4] | Potency [5] | Potency [6] | Potency [7] | Potency [8] | Potency [9] | outcome [10] | Potency [11] | Potency [12] | Potency [20] | Potency [19] | Potency [13] | Potency [14]
